From PubChem BioAssay AID504423 (Broad Institute, 2011)
Where “and” joins values, the source holds several entries; their conditions need not be identical. Equal values may be shown once. The whole screen tested about 340,000 compounds, of which about 260 (0.076%) were called active. The sample holds actives, similar compounds and a random draw of the others, so the mix is not that of the screen.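 The calls were made as follows: active = highest replicate inhibition at or above 60% at 9 µM, even if other replicates fall short; inactive = all replicates below 60% inhibition.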

What follows are molecules tested on Kaposi's sarcoma herpesvirus LANA C-terminal domain (residues 932-1162) DNA binding (assay: inhibitors of KSHV C-LANA binding to DNA, primary screen, biochemical, fluorescence polarization, FAM-LBS DNA, MBP-C-LANA, single point (AID 504423;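 also: 0% = neutral control wells and 100% = 4 µM acridine orange control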)). Details: at 9 µM, hits give high values.

inhibition, inactive:
CCOc1ccc(N(CC)S(=O)(=O)c2cccc3nsnc23)cc1 3.87%
COc1ccc(NS(=O)(=O)c2ccc(C)c(C(=O)N(C)Cc3ccc(OC)cc3OC)c2)cc1 28.6%
COc1cccc(CNC(=O)C2CCCN(c3ncnc4c3nc3n4CCCCC3)C2)c1 (centres undefined) 0.109%
Clc1ccc(-c2nnc(-c3ccccc3)nc2N2CCSCC2)cc1 -0.189%
CCCn1c(N)c(C(=O)CSc2nc3ccccc3c(=O)n2-c2ccc(OC)cc2)c(=O)[nH]c1=O 0.469%
Cc1cc(Br)ccc1NC(=O)CN(C)C(=O)CN1C(=O)NC2(CCCC2)C1=O 0.321%
O=C(CSc1ccsc1[N+](=O)[O-])N1CCCCC1 1.32%
S=C(Nc1cccc(Br)c1)N1CCn2cccc2C1c1cccnc1 (centres undefined) 0.461%
Cc1ccc(OCCNC(=O)c2cccc(S(=O)(=O)N3CCN(Cc4ccccc4)CC3)c2)cc1 -0.305%
CCC(C)(C)c1ccc(OCC(=O)N(C)C)c(C(C)(C)CC)c1 1.97%
CCN(CC)C(=O)[C@H]1C[C@H](CC(=O)NCC23CC4CC(CC(C4)C2)C3)C(=O)N2CCc3c([nH]c4cc(CCC(=O)N(C)C)ccc34)[C@]12C -1.63%
CCOc1ccc(CN2CCC(n3nccc3NC(=O)C3CC3)CC2)cc1CO 1.61%
COc1ccc2c(c1)c1ncn(Cc3ccccn3)c(=O)c1n2C -1.99%
CCOc1cc(C(=O)OCC(=O)Nc2cccc(C)c2)ccc1OCC(=O)N1CCOCC1 0.789%
CCCCn1nc(C(=O)Nc2ccc(S(=O)(=O)Nc3ncccn3)cc2)c2ccccc2c1=O 4.67%
Cc1nc(NC(=O)CCC(=O)O)sc1C(=O)N(C)C -0.461%
CCOC(=O)c1cc(C(=O)Nc2ccc(S(=O)(=O)Nc3ccc(OC)cc3)cc2)nn1C -1.57%
COc1cccc(Cn2cnc3c([N+](=O)[O-])c(C)c(C)cc32)c1 -1.77%
COC(=O)Cn1c(=NC(=O)CSCC(=O)Nc2cc(C)on2)sc2ccccc21 1.43%
Cc1nc(C)c2c(c1C(F)(F)F)-c1ccccc1C2(F)F 1.49%
CCN(Cc1ccccc1)C(=O)Cc1ccc(OC)c(S(=O)(=O)N2CCOCC2)c1 -0.86%
COc1ccc(-c2c(C)nn3c(N4CCC(C(=O)N5CCCCC5)CC4)cc(C)nc23)cc1OC -1.26%
Cc1ccc(C)c(-n2ccnc2SCC(N)=O)c1 -0.0657%
CC12CCC(C(=O)N(CCC#N)CCC#N)(CC1=O)C2(C)C (centres undefined) 0.103%
CCCCCNC(=O)C1c2ccccc2Oc2ccccc21 -0.323%
CC(=O)c1nnn(-c2ccc(Cl)cc2C#N)c1C -3.28%
COc1cc(OC)c(NS(=O)(=O)c2cn(C)cn2)cc1Cl 0.525%
CC(C)CCNC(=O)CC1C(=O)N(Cc2ccccc2)C(C)c2nc3ccccc3n21 (centres undefined) 0.0911%
c1ccc(-n2cccc2)c(N2CCCCC2)c1 1.68%
Cc1cc(/C=N/NC(N)=O)c(C)n1C1CCCCC1 -1.79%
CCC1C(=O)NCCN1C(=O)c1ccc2nc(Cc3ccc(OC)cc3)oc2c1 (centres undefined) -0.899%
COc1ccc([C@@H]2[C@@H]3C(=O)N(C(C)(C)C)C(=O)[C@@H]3[C@]3(Cc4ccccc4)C(=O)N(c4cccc(Br)c4)C(=O)N23)cc1 0.113%
CCN1C[C@@H]2[C@@H]3C(=O)N(C)C(=O)[C@@H]3[C@](C)(C1=O)N2C(=O)c1ccccc1 -2.13%
O=S(=O)(c1ccc(-c2ccccc2)cc1)N1CCCC1 1.28%
O=C(Nc1cc(-c2ccccc2)nn1-c1ccccc1F)c1ccc([N+](=O)[O-])cc1 -1.47%
O=C(C[n+]1cc(Br)cc2ccccc21)c1ccc(F)cc1 4%
O=C(Cn1c[n+](CC(=O)c2ccc([N+](=O)[O-])cc2)cn1)c1ccc([N+](=O)[O-])cc1 -0.902% and -2.71%
CCCn1c(N)c(C(=O)CSc2nnc3n2CCCCC3)c(=O)[nH]c1=O -2.38%
CC1(C)N=C(c2ccccn2)C(C)(C)N1O 0.432%
C=CCNC(=S)NNC(=O)c1ccc(Br)o1 0.832%
COC(=O)C1=C(O)/C(=C/c2ccc(OCC(=O)Nc3ccccc3)cc2)N=C1C 0.272%

inhibition, active:
Oc1ccc2ccc3cccc[n+]3c2c1 141%
COC(=O)C[n+]1cccc2ccccc21 70.1%
C=CC1=C(C(=O)O)N2C(=O)[C@@H](NC(=O)/C(=N/OCC(=O)O)c3csc(N)n3)[C@H]2SC1 95.4%
